The source of these data is PubChem BioAssay (NCATS).

The target in assay [1] is Cytochrome P450 2D6 (Homo sapiens) (UniProt P10635). The assay is described as follows: qHTS Assay for Inhibitors and Substrates of Cytochrome P450 2D6 (AID 891). Also: nearly all actives have a fitted effect of over 60% in size. Also: potency is read from the fitted curve at half-maximal effect. In outline:
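Human CYP2D6 (5 nM) with 30 uM Luciferin-ME EGE (at Km) in 100 mM KPO4, compound preincubated 10 min, then NADPH regeneration system for 60 min at room temperature. Luciferin read by luminescence; normalized to 1.43 uM quinidine.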

Assay [2] in a line: qHTS Assay for Identification of Small Molecule Agonists for Thrombopoietin (TPO) Signaling Pathway (AID 917). Also: % is scaled to controls: 0 for no effect and ±100 for the full control effect. Summed up: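 Luminescence from a Glycoprotein IIb promoter–driven luciferase reporter served as read-out in murine Ba/F3 cells carrying the human TPO receptor. Cells, deprived of IL-3 overnight, received compounds with 26 pM TPO and were incubated 24 hrs at 37 C.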
(In general: Quantitative high-throughput screening tests each substance at several concentrations.)

The target of assay [3] is Cytochrome P450 2C9 (Homo sapiens) (UniProt P11712). Briefly: qHTS Assay for Inhibitors and Substrates of Cytochrome P450 2C9 (AID 883). Also: nearly all actives have a fitted effect of over 60% in size. Also: potency is read from the fitted curve at half-maximal effect. Summed up:
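10nM CYP2C9 + 100uM Luciferin-H (=KM), 25mM KPO4; cpd 10 min 37C; NADPH regen, 60 min 37C; stop/detect with P450 Glo-Buffer 20 min; luminescence. Norm. to 57uM sulphaphenazole as full inhibition.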

Assay [4] can be described thus: qHTS Assay for Identification of Small Molecule Antagonists for NFkB Signaling Pathway (AID 895; active = well fitted inhibition curve with a large enough effect in the signal ratio, with a control signal flat, not every such curve was filed as active; the % refers to the signal ratio; also: % is scaled to controls: 0 for no effect and ±100 for the full control effect). Summed up: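 ME-180 NFkB-bla cells (beta-lactamase under NFkB response element), plated overnight, treated with compound then 10 pM TNF alpha (about EC50) for 5 hrs at 37 C. LiveBLAzer FRET read at 460/530 nm emission, 405 nm excitation.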
Assay [5] has as its target Muscarinic acetylcholine receptor M1 (Rattus norvegicus) (UniProt P08482). The assay is described as follows: qHTS Assay for Antagonists of Acetylcholine Muscarinic M1 Receptor: Kinetic Measurement of Intracellular Calcium Response (AID 943). Also: nearly all actives have a fitted effect of over 75% in size. Also: potency is read from the fitted curve at half-maximal effect. Summed up:
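CHO cells expressing rat M1 receptor, Fluo-4 loaded, preincubated 10 min with compound, then stimulated with EC80 carbachol (100 nM final). Kinetic calcium fluorescence over 4 min; response taken as peak over basal signal.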

For assay [6] the target is unchanged. Briefly: qHTS Assay for Antagonists of Acetylcholine Muscarinic M1 Receptor: Measurement of IP-One Response (AID 944). Also: nearly all actives have a fitted effect of over 75% in size. Also: potency is read from the fitted curve at half-maximal effect. In outline: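 CHO cells stably expressing rat M1, pretreated 10 min with compound, then stimulated 30 min with carbachol at EC80 (200 nM) in LiCl-containing buffer pH 7.4; IP1 accumulation read by HTRF competition (665/620 nm).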
Assay [7] concerns the target Pyruvate kinase (Leishmania mexicana) (UniProt Q27686). Briefly: qHTS Validation Assay for Activators of Leishmania Mexicana Pyruvate Kinase (AID 959). The note with it: purified L. mexicana pyruvate kinase, enzyme activity. In outline: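 Luminescent ATP detection (PKLight) after a 1 h room-temperature reaction of 0.2 nM LmPYK E451W mutant with 0.5 mM PEP and 0.1 mM ADP at pH 7.2. Activity is normalized to DMSO-only control wells.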

The target in assay [8] is Tyrosyl-DNA phosphodiesterase 1 (Homo sapiens) (UniProt Q9NUW8). Briefly: Confirmation Assay for Inhibitors of Tyrosyl-DNA Phosphodiesterase (TDP1) (AID 489007). Also: potency is read from the fitted curve at half-maximal effect; nearly all actives have a fitted effect of over 40% in size. The note with it: recombinant human TDP1 enzymatic activity, dose-response. In outline: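 Recombinant human Tdp1 (1 nM final), expressed in E. coli, preincubated 15 min with compound. Then 15 nM 5'-biotin/3'-phosphotyrosine-FITC DNA substrate added for 5 min at room temperature. AlphaScreen beads (10 ug/ml) added for 10 min; cleavage gives signal loss.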
Chain of Tyrosyl-DNA phosphodiesterase 1 (Homo sapiens) (Q9NUW8 whole entry, looked up): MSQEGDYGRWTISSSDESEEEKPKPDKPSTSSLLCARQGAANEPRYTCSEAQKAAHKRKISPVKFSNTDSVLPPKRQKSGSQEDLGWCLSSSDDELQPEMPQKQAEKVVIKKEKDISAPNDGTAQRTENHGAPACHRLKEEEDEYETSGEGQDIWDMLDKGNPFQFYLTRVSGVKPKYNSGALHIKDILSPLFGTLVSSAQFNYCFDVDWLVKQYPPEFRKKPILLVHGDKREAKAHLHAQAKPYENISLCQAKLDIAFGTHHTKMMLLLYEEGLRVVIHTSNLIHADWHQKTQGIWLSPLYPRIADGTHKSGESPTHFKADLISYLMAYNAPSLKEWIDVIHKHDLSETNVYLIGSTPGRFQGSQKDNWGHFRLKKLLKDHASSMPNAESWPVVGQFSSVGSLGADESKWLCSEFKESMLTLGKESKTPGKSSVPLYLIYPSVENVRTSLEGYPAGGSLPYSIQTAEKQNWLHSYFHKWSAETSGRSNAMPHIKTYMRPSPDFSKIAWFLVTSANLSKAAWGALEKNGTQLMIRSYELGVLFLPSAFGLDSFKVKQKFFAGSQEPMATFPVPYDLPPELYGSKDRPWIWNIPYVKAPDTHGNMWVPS

Assay [9] concerns the target Cytochrome P450 3A4 (Homo sapiens) (UniProt P08684). The assay is described as follows: qHTS Assay for Inhibitors and Substrates of Cytochrome P450 3A4 (AID 884). Also: series mostly up to about 57 µM; % is scaled to controls: 0 for no effect and ±100 for the full control effect; nearly all actives have a fitted effect of over 50% in size. In outline: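 20 nM human CYP3A4 with 25 uM Luciferin-PPXE (at KM) in 200 mM KPO4, preincubated 10 min with compound; NADPH regeneration started a 60 min RT reaction. Luciferin detected by luminescence, normalized to 57 uM ketoconazole as full inhibition.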

Assay [10] shares this target. Briefly: qHTS Assay for Activators of Cytochrome P450 3A4 (AID 885). Also: nearly all actives have a fitted effect of over 65% in size. Also: potency is read from the fitted curve at half-maximal effect. In outline: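 Signal was normalized against complete inhibition by 57 uM ketoconazole. The reaction used 20nM CYP3A4 with 25uM Luciferin-PPXE, 10-min compound preincubation and a 60-min NADPH-supported step at RT.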
Assay [11] in a line: qHTS Assay for Identification of Small Molecule Agonists for Hypoxia Response Element Signaling Pathway (AID 914; active = well fitted activation curve with a large enough effect in the signal ratio, with a control signal flat, not every such curve was filed as active; the % refers to the signal ratio; also: % of control where 0% means no effect). The note with it: ME-180 (cervical carcinoma) HRE-bla reporter, beta-lactamase ratio, CoCl2, 17 h; activation: active compounds read high. In outline: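 HRE-bla ME-180 cells, overnight plating in Opti-MEM with 0.5% dialyzed FBS; cpd titration + EC50 CoCl2, 17 h, 37 degrees Celsius; CCF4 2.5 h RT; 460/530 nm ratio; AC50.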

Assay [12] concerns the target Cytochrome P450 2C19 (Homo sapiens) (UniProt P33261). The assay is described as follows: qHTS Assay for Inhibitors and Substrates of Cytochrome P450 2C19 (AID 899). Also: % is scaled to controls: 0 for no effect and ±100 for the full control effect; nearly all actives have a fitted effect of over 60% in size. Summed up: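 Luminescent read-out of luciferin formed from Luciferin-H EGE (10uM, equal to KM). Enzyme 5nM in 50mM KPO4; compound added, 10 min at 37C, then NADPH regenerating system for 60 min at 37C. Full inhibition defined by 57uM ketoconazole.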

Assay [13] in a line: qHTS Assay for Identification of Small Molecule Antagonists for Thrombopoietin (TPO) Signaling Pathway (AID 918). Also: potency is read from the fitted curve at half-maximal effect; nearly all actives have a fitted effect of over 60% in size. The note with it: TPO-dependent cell signaling reporter, antagonist mode. Summed up: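 Murine Ba/F3 cells expressing human TPO receptor and a Glycoprotein IIb promoter-luciferase reporter, IL-3-starved overnight, treated with compound plus TPO at EC50 (26 pM final). After 24 h at 37 C, luminescence read to detect inhibitors.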

For assay [14], the target named is Pyruvate kinase PKM (Homo sapiens) (UniProt P14618). Briefly: qHTS Assay for Inhibitors of Human Muscle Pyruvate Kinase (AID 958). In outline:
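PKM2, human, >95% pure, 0.1 nM; PEP 0.5 mM (Km), ADP 0.1 mM; 50 mM imidazole pH 7.2, 50 mM KCl, 0.01% Tween 20, 0.05% BSA; 1 h RT; luciferase luminescence readout.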

Assay [15] concerns the target DNA dC->dU-editing enzyme APOBEC-3G (Homo sapiens) (UniProt Q9HC16). The assay is described as follows: qHTS for inhibitors of Vif-A3G interactions: Validation (AID 588379). Also: 0% is about no effect. Summed up:
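HeLa cells stably expressing Vif and A3G-eYFP, 700 cells/well, incubated overnight at 37 deg C, then exposed to compound overnight at 37 deg C. Inhibition of Vif-mediated degradation read as increased yellow fluorescence (Ex 488/Em 500-530) by laser-scanning cytometry.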

Several values for one entry are separate records, joined by “and”; a condition that tells them apart may be missing. Equal values may be shown once. Values without a mark were called inactive. Results filed as inconclusive are left out. Activity calls are given as the source filed them. Unless noted, calls follow the shape of the dose curve; as a rule, active = well fitted curve in the direction sought with a large enough effect; inconclusive = small, poorly fitted or top-dose-only effect, or another doubt; inactive = no such curve, though single readings can be large; an effect the other way counts as inactive or inconclusive.

Chain of Cytochrome P450 2D6 (Homo sapiens) (P10635 whole entry, looked up): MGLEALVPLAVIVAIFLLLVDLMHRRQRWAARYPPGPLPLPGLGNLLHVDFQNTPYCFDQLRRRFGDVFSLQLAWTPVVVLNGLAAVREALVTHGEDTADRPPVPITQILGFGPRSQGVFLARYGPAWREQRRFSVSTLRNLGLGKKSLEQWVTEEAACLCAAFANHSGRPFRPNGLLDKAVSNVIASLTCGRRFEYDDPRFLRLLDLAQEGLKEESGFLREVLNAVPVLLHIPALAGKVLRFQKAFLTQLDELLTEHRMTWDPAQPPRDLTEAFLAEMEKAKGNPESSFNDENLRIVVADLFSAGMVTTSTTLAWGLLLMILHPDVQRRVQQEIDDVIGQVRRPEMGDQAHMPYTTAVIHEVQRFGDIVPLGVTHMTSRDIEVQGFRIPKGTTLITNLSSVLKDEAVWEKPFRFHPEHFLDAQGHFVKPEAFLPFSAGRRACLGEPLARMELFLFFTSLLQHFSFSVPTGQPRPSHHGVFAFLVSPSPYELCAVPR
Chain of Muscarinic acetylcholine receptor M1 (Rattus norvegicus) (P08482 whole entry, looked up): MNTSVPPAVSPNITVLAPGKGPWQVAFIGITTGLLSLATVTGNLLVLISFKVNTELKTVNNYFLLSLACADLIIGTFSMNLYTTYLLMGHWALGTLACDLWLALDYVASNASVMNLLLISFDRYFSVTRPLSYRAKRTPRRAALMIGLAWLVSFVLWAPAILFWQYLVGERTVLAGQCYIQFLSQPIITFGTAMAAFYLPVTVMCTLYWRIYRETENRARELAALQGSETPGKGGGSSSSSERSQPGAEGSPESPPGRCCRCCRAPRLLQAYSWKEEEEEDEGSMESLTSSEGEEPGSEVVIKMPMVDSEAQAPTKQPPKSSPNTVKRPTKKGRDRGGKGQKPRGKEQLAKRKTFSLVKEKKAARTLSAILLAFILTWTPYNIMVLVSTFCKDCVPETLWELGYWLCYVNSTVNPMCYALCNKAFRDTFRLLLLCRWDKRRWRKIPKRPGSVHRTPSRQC
Chain of Cytochrome P450 2C9 (Homo sapiens) (P11712 whole entry, looked up): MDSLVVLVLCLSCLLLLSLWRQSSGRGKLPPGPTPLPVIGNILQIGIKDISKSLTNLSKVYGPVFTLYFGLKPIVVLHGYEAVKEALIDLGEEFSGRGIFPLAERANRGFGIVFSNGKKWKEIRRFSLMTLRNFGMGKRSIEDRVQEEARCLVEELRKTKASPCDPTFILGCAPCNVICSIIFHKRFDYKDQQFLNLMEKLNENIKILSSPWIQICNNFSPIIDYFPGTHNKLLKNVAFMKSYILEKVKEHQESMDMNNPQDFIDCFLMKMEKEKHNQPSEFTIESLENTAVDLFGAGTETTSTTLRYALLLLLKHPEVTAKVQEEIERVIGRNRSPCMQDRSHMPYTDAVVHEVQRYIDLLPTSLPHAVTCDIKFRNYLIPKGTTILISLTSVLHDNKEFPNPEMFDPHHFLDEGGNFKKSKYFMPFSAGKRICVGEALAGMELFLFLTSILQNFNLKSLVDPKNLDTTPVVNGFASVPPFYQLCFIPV
Chain of Cytochrome P450 3A4 (Homo sapiens) (P08684 whole entry, looked up): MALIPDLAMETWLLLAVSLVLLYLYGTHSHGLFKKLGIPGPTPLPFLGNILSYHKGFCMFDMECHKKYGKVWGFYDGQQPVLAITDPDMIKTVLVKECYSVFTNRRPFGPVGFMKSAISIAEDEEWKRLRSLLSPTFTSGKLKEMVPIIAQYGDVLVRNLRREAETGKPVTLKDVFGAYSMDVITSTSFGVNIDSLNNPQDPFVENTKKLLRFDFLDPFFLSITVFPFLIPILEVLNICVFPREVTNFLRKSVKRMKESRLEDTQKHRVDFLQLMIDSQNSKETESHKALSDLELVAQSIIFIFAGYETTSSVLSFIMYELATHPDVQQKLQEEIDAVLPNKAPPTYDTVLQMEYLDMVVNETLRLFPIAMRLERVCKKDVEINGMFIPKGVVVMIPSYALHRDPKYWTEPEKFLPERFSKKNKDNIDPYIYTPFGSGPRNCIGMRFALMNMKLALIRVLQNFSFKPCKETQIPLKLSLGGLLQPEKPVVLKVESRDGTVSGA
Chain of Cytochrome P450 2C19 (Homo sapiens) (P33261 whole entry, looked up): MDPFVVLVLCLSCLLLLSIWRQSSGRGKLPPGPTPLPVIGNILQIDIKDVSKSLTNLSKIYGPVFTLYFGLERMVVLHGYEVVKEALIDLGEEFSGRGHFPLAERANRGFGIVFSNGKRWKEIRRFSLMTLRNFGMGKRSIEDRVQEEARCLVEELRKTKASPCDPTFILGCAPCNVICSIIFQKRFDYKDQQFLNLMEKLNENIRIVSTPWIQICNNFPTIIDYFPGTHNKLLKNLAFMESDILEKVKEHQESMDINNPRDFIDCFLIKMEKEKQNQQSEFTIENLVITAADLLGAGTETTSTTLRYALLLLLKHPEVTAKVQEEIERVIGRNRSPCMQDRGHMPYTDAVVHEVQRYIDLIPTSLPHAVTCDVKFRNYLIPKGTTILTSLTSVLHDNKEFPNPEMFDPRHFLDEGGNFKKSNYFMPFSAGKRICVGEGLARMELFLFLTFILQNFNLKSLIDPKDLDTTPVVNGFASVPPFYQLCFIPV
Chain of DNA dC->dU-editing enzyme APOBEC-3G (Homo sapiens) (Q9HC16 whole entry, looked up): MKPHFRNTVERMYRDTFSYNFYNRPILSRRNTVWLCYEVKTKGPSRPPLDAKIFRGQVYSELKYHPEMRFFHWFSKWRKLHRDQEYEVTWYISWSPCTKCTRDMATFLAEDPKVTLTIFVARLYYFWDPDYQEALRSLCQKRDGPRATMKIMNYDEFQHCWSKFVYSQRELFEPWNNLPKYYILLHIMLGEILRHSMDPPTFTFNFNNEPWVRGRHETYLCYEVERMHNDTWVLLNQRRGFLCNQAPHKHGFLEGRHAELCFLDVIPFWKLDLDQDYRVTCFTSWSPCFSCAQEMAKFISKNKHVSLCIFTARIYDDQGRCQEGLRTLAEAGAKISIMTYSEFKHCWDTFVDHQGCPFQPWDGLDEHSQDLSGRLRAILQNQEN
Chain of Pyruvate kinase (Leishmania mexicana) (Q27686 2-499 E452W): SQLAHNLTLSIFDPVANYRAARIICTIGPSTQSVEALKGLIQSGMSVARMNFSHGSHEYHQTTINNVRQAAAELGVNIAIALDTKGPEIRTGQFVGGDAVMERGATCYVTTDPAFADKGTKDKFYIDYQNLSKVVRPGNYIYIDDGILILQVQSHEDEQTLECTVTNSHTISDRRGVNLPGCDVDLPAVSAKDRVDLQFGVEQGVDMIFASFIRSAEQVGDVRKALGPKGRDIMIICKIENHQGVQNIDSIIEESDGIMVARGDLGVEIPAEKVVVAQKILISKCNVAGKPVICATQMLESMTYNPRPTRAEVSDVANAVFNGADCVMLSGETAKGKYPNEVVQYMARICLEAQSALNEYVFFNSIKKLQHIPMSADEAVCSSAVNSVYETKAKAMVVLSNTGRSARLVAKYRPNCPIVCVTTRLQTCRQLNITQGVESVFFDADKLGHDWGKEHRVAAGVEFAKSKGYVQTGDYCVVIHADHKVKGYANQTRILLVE
Chain of Pyruvate kinase PKM (Homo sapiens) (P14618 whole entry, looked up): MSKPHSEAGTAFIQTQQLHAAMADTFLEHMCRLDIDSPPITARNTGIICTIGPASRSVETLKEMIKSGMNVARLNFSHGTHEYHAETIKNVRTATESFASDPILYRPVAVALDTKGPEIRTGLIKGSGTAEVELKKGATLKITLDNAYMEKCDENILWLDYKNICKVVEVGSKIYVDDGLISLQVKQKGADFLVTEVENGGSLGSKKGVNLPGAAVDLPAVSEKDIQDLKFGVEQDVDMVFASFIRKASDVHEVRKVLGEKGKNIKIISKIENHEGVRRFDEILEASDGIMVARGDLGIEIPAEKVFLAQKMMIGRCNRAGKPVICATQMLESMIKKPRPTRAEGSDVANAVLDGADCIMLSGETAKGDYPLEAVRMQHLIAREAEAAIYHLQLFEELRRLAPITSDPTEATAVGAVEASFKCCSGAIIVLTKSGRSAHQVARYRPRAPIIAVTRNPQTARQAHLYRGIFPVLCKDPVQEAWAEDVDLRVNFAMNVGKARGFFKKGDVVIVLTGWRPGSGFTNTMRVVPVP

For `O[C@@](CCN1CCCCC1)(c1ccccc1)C1CCCCC1`, in [1], the Potency is 5.01 µM (active) and 1.26 µM (active). The outcome in assay [2] was inactive.

For `O=C(O)/C=C\c1ccc(O)c(O)c1`, the Potency result in [3] and in assay [1] was “inactive” in each case.

As to `CN(C)[C@@H]1C(=O)C(C(N)=O)=C(O)[C@]2(O)C(=O)C3=C(O)c4c(O)ccc(Cl)c4[C@H](O)[C@H]3C[C@@H]12`, the Potency result in [3], in assay [4], in [5] and in [6] was “inactive” each time. Besides, the molecule was called inactive in assay [2].

For `O=C(C1CCCCC1)N1CC(=O)N2CCc3ccccc3[C@@H]2C1`, the Potency entry in assay [3] and in assay [1] was “inactive” throughout.

Take `CCn1cc(C(=O)O)c(=O)c2cc(F)c(N3CCN[C@@H](C)C3)c(F)c21`: the call in assay [2] was inactive. Moreover, in [6], the Potency result was “inactive”.

With `NC(=O)c1cc[n+](CC2=C(C(=O)O)N3C(=O)[C@@H](NC(=O)[C@H](c4ccccc4)S(=O)(=O)[O-])[C@@H]3SC2)cc1`, the Potency entry in assay [4] and in assay [5] was “inactive” in each case. The result in assay [2] was inactive. The Potency in [7] is 3.16 µM (active); in [8] it was 12.6 µM (active).

For the molecule `CC(C)NC[C@H](O)c1cc(O)cc(O)c1`, the call in [2] was inactive.

Turning to `CC(=O)[C@@H]1CC[C@@H]2[C@@H]3CCC4=CC(=O)CC[C@@]4(C)[C@H]3CC[C@]21C`, the Potency entry in assay [9] and in [1] was “inactive” in each case.

Consider `CC(=O)O[C@]1(C(C)=O)CC[C@@H]2[C@@H]3C=C(Cl)C4=CC(=O)[C@H]5C[C@@H]5[C@]4(C)[C@H]3CC[C@]21C`, for which the Potency entry in [9] is “inactive”. In addition, in assay [10], the Potency is 3.16 µM (active) and 10 µM (active). In addition, the molecule was classed as inactive in [2].

For `CC(C)(Oc1ccc([C@@H]2CC2(Cl)Cl)cc1)C(=O)O`, in assay [4], the Potency entry was “inactive”. The activation in assay [11] is -18.9%. In [2], the outcome was inactive.

Take `CCCCCN(CCCCC)C(=O)[C@H](CCC(=O)O)NC(=O)c1ccc(Cl)c(Cl)c1`: the Potency in assay [3] was 3.98 µM (active). Besides, the Potency result in [4], in assay [5] and in [6] was “inactive” each time. In addition, the molecule was classed as inactive in assay [2].

With `COc1ccc([C@H]2Sc3ccccc3N(CCN(C)C)C(=O)[C@H]2OC(C)=O)cc1`, the result in [2] was inactive.

Consider `CC[C@]1(C)CC(=O)NC1=O`, for which the Potency entry in assay [4] was “inactive”. Further, in assay [2], the molecule was called inactive.

Consider `COc1cc(=O)n(C)c2c(OC[C@@H](O)C(C)(C)O)cccc12`, for which the Potency result in assay [3], in assay [10], in assay [1], in [12], in assay [5] and in assay [6] was “inactive” each time. The result in assay [2] was inactive.

Consider `N[C@H](C(=O)N[C@@H]1C(=O)N2C(C(=O)O)=C(Cl)CS[C@@H]12)c1ccccc1`, for which the Potency result in assay [4] and in assay [5] was “inactive” in each case. Further, the result in assay [2] was inactive.

Take `C[C@@H](C[N+](C)(C)C)OC(N)=O`: the Potency entry in assay [3], in assay [4], in assay [5] and in assay [6] was “inactive” each time. Moreover, the call in assay [2] was inactive.

With `CC[C@H](NC(C)C)[C@H](O)c1ccc(O)c(O)c1`, the Potency entry in assay [10], in assay [5] and in assay [6] was “inactive” each time.

Regarding `C[C@@]12CC[C@@H]3c4ccc(O)cc4CC[C@H]3[C@H]1CC[C@H]2O`, the Potency entry in assay [1] was “inactive”.

As for `N[C@@H](CO)C(=O)NNCc1ccc(O)c(O)c1O`, the Potency result in assay [4], in assay [5] and in assay [6] was “inactive” throughout.

As to `CC(C)(C)NC[C@H](O)c1cc(O)cc(O)c1`, the outcome in assay [2] was inactive.

With `CC1(C)O[C@@H]2C[C@H]3[C@H]4C[C@H](F)C5=CC(=O)C=C[C@@]5(C)[C@@H]4[C@H](O)C[C@]3(C)[C@]2(C(=O)CO)O1`, the Potency entry in assay [10] and in assay [12] was “inactive” in each case.

Consider `OCCN1CCN(CC/C=C2\c3ccccc3Sc3ccc(C(F)(F)F)cc32)CC1`, for which the Potency is 0.891 µM (active) in assay [5] and 5.01 µM (active) in assay [6].

For the molecule `CN1CCc2cccc3c2[C@@H]1Cc1ccc(O)c(O)c1-3`, the Potency entry in [1] and in [6] was “inactive” each time. Further, the Potency in [13] was 12.6 µM (active). The call in assay [14] and in assay [15] was inactive.
